Sampled rows, rich in hits. Any-hit rate of the full collection: about 3.5%.
Pf apPOL inh = Pf-apPOL inhibitors, biochemical, fluorescence; Plasmodium falciparum apicoplast DNA polymerase (apPOL); Recombinant Pf-apPOL, molecular beacon fluorescence, 1.5 h; inhibition, % at 10 µM; 0.25% of 210,000 active; AID 1794808, 2022
mHTT CaM bind = mutant huntingtin-calmodulin interaction inhibitors – biochemical, AlphaScreen, primary screen. AlphaScreen His-mHTT/GST-CaM binding, luminescence. P42858. inhibition, % at 15 µM. 3.6% of 190,000 active;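 also: 0% = both proteins with DMSO and 100% = one protein alone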
The depositor's hits bear a star; i = inactive; · = no result shown. Rule as the data show it: active = inhibition above about 50%; inactive = the rest.

SMILES	Pf apPOL inh	mHTT CaM bind
COc1ccc(Br)cc1/C=C1\C(=O)Nc2ccc(Br)cc21	-37	5
O=[N+]([O-])c1ccc2[nH]c3c(c2c1)CCCC3NC1Cc2ccccc2C1 (stereo unspecified)	-2	93*
O=C(NCc1ccc(Cl)cc1)c1ccc(N2CC3CC(C2)c2cccc(=O)n2C3)c([N+](=O)[O-])c1 (stereo unspecified)	-8	59*
Cc1ccc(S(=O)(=O)Nc2ccc(N(C)C)cc2)cc1	-56	55*
COc1ccccc1C=C1Oc2c(ccc3c2CN(Cc2cc(OC)c(OC)c(OC)c2)CO3)C1=O	-18	55*
CCN(CC)CC#CC1(O)CCCCC1	0	-3
Cn1c(=O)c2c(ncn2CC(=O)N/N=C/c2ccco2)n(C)c1=O	·	i
CC(=O)Oc1ccc2c(=O)c(Oc3ccccc3Br)c(C(F)(F)F)oc2c1	0	52*
CCOc1cc(/C=C2\C(=O)Nc3ccc(Br)cc32)cc(Cl)c1O	0	100*
O=C1CNC(=S)N1CCc1c[nH]c2ccccc12	12	·
O=C(NCCCN1CCCCC1)c1ccc(N2CCNC(c3ccccc3)C2)nc1 (stereo unspecified)	-5	4
CN1CCC(NC(=O)C2CCN(c3nc4ccc(-c5cccnc5)nc4s3)CC2)CC1	0	1
COCCC(=O)N1CCCn2nc(-c3cccc(OC)c3)cc2C1	-3	6
Cc1c(-c2ccccc2)c(=O)oc2c3c(ccc12)OCN(CC1CCCO1)C3 (stereo unspecified)	-18	3
O=C1Nc2c(ccc(Cl)c2Cl)C12OCCCO2	·	5
CCOc1ccccc1NC(=O)Cc1cn(C)c2ccccc12	-6	7
CCCC(=O)NC(c1ccc(N(C)C)cc1)c1cc(Cl)c2cccnc2c1O (stereo unspecified)	-2	43
OC1(c2ccccc2)CCN(Cc2ccccc2)C1 (stereo unspecified)	-4	-4
CC(C)c1ccccc1NC(=O)Cc1csc(Nc2ncccn2)n1	-3	2
CCN(CC)CCC(c1ccc(N(C)C)cc1)c1c(OC)cc(OC)c2c(C)cc(=O)oc12 (stereo unspecified)	-1	94*
O=S(=O)(c1ccccc1Br)N(Cc1ccccc1)CC(O)COCc1ccccc1 (stereo unspecified)	1	98*
CCOc1cccc(C2CC(c3cccc(OC)c3)=NC3(CCN(C)CC3)N2)c1O (stereo unspecified)	4	35
O=C(Nc1cccc(C(F)(F)F)c1)N1CCC(N2CCN(Cc3ccccc3)C2=O)CC1	-4	-5
Cn1nc(C(=O)N2CCc3c(nc4cc(-c5ccccc5)[nH]n4c3=O)C2)c2ccccc21	3	61*
Cc1ccc(N2CCN(c3ccc(N4C(=O)COCC4=O)cc3[N+](=O)[O-])CC2C)cc1 (stereo unspecified)	-14	11
SMILES	Pf apPOL inh	mHTT CaM bind
O=C(CC(NCc1ccccn1)C(=O)O)Nc1cc(Cl)ccc1Cl (stereo unspecified)	-1	100*
COc1cc(/C=C2\C(=O)NN(c3ccc(Cl)c(Cl)c3)C2=O)ccc1O	-5	34
COc1ccc(NC(=O)Nc2cc(C)ccn2)cc1	-4	-3
CCC(=O)N(C)CC(=O)N1N=C(c2cccs2)CC1c1ccccc1 (stereo unspecified)	-6	7
CN(C)c1ccc(/C=C2\N=C(c3ccc(Cl)c(Cl)c3)OC2=O)cc1	10	0
Cc1ccc(C2C(C#N)=C(N)Oc3c2sc2ccccc32)o1 (stereo unspecified)	7	86*
COc1cccc(C2=NOC(C(=O)NCCc3ccc(OC)c(OC)c3)C2)c1 (stereo unspecified)	0	-2
CN(C)CC1C(=O)N(c2ccccc2)N(c2ccccc2)C1=O	-6	72*
COC(=O)CNC(=O)N1CCC2(CC1)Nc1cc(F)ccc1-n1cccc12	-5	33
COc1ccc(Nc2nc(N)nc(CN3CCCCC3)n2)cc1	-4	0
CC(C)(C)c1ccc(O)c(C(C)(C)C)c1O	-7	98*
CCCCCCCCCCCCCCCCCC1N=CCN1CCO (stereo unspecified)	19	·
OC1(C#CC#CC2(O)CCCCC2)CCCCC1	0	82*
COc1ccc(N2C(N)=C(C#N)C(c3ccc(F)cc3)C3=C2CC(C)(C)CC3=O)cc1 (stereo unspecified)	0	13
COc1ccc(S(=O)(=O)N2CCCC(C)(C(=O)NCc3ccccc3C)C2)cc1 (stereo unspecified)	-1	0
CCSc1ccccc1C(=O)Nc1nnc(-c2ccsc2)o1	-28	84*
O=S(=O)(Nc1cccc2cccnc12)c1ccccc1	-19	74*
COc1ccc(C(=O)NCCc2c[nH]c3ccccc23)cc1	-6	2
Cc1ccc2nc(-c3cccc([N+](=O)[O-])c3)[nH]c2c1	-3	12
CCc1ccc2c(c1)C1(NN=C(c3ccccc3O)S1)C(=O)N2 (stereo unspecified)	-2	100*
